Source: PubChem BioAssay (several laboratories)
tim10-1 inh – tim10-1 yeast growth inhibition | S. cerevisiae tim10-1 ts strain growth, BacTiter-Glo, 24 h | inhibition, % at 20 µM | 330,000 tested, 2.2% active | AID 463190;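 active means inhibition of at least 40%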;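 further: mutant grown at 25 °C; 0% = DMSO wells with yeast and 100% = wells holding no yeast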
PfHsp90 yeast 2 – inhibits growth of yeast expressing Plasmodium falciparum Hsp90; AID 504621; inhibition, % at 9.4 µM; S. cerevisiae expressing PfHsp90, BacTiter-Glo ATP, 48 h; yeast lacking PDR1 and PDR3 efflux regulators; 310,000 tested, 0.32% active;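 active means every replicate shows inhibition above about 80%, whatever the replicate mean, limit read from the data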;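 further: 0% = DMSO neutral controls and 100% = 20 µM radicicol positive controls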
NALP1 inh – inhibitors of NALP1 inflammasome in yeast; S. cerevisiae NALP1/ASC/caspase-1 growth, X-gal OD620, 72 h; inhibition, % at 10 µM; 280,000 tested, 0.61% active; AID 2071; in the data active means inhibition mostly above about 24%, no sharp cut-off; inactive means mostly below about 32%
tim23-1 inh – inhibits growth of tim23-1 mutant yeast | inhibition, % at 20 µM | 330,000 tested, 1.3% active | S. cerevisiae tim23-1 growth, BacTiter-Glo luminescence, 24 h;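 active means growth inhibition of the mutant yeast at or above 50%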;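 further: temperature-sensitive mutant grown at 25 °C; plate controls were DMSO-treated mutant yeast for no effect and medium wells lacking yeast for full effect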
SKKanGAS inh – inhibitors of SKKanGAS S. pyogenes growth in kanamycin (SK-promoter or general growth effect) | BacTiter-Glo, 6 h | inhibition, % at 7.5 µM | 300,000 tested, 1.3% active | AID 1662;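 active means mean replicate score, as percent of positive control median, at least 50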;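 further: strain carries kanamycin resistance gene driven by streptokinase promoter and grows in 40 µg/ml kanamycin; loss of luminescence reflects streptokinase promoter inhibition or plain growth inhibition; 0% = median of DMSO wells and 100% = positive control at its reference dose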
TIM10 inh – TIM10 yeast growth inhibition; 330,000 tested, 1.4% active; AID 463195; inhibition, % at 10 µM; S. cerevisiae TIM10 strain growth, BacTiter-Glo luminescence, 24 h;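 active means inhibition of 40% or more at the single tested concentration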;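 further: wild-type TIM10 isogenic control strain grown at permissive 25 °C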
* marks the source's active call; other numbers are inactive results; ? = inconclusive; . = no result shown; ! = not confirmed by another sample. The list is not random: actives were taken first. Their share in the collection is about 4.8%.

SMILES	tim10-1 inh	PfHsp90 yeast 2	NALP1 inh	tim23-1 inh	SKKanGAS inh	TIM10 inh
COC(=O)CSc1nnc(-c2ccc(S(=O)(=O)N3CCCC3)cc2)n1C	8	10	42*	-3	-5	-26
O=C(COc1ccc(-n2cnnn2)cc1)NC(=O)NCc1ccccc1	3	-7	1	-6	-1	-1
Cc1cnc(C(=O)Nc2nnc(SCc3c(Cl)cccc3Cl)s2)cn1	34	-54	27	32	102*	25
COCCCn1c(=O)c2ccccc2n(CC(=O)N2CCCc3ccccc32)c1=O	12	4	15	20	1	19
Cc1ccc(C(=O)NNC2=Nc3cccc4cccc2c34)cc1	-18	-116	15	-10	58*	-20
Cc1ccc(/C=C/C(=O)c2ccccc2O)cc1	15	6	-12	34	13	27
CCOC(=O)c1c(NC(C)=O)sc2c(OCC(O)CNC(C)(C)C)c(Br)ccc12 (stereo not drawn)	19	-9	26*	-14	0	4
CCC(C)NS(=O)(=O)c1ccc(S(=O)(=O)N(CC(=O)Nc2ccccc2)Cc2ccco2)cc1 (stereo not drawn)	-11	.	42*	1	7	-2
COc1ccc(-n2c(C)cc(C(=O)CCl)c2C)cc1	-42	-17	42*	44	-20	3
CC(=O)N1CCN(c2ccc(OC[C@H]3CO[C@](Cn4ccnc4)(c4ccc(Cl)cc4Cl)O3)cc2)CC1	-152	104*	5	-223	7	-149
FC(F)(F)c1ccc(C2[C@H]3CN(Cc4cccnc4)[C@H](c4ccccc4)C34CC2(c2cccnc2)C4)cc1 (stereo partly drawn)	22	-1	.	18	53*	22
COc1ccc(NC(=O)CC2Sc3ncnn3C2=O)cc1 (stereo not drawn)	37	9	95*	16	-2	20
Clc1ccc(OCCCNCc2ccccc2)c2ccccc12	-18	-3	50*	41	21	-39
CC1CCN(C(=O)N2c3ccccc3Sc3ccccc32)CC1	5	-7	13	31	54*	-1
COc1cc(OC)c(C#N)c(S(=O)(=O)Cc2ccccc2)c1	18	2	6	15	-1	0
O=S(=O)(/N=S1/CC=CCN1S(=O)(=O)c1ccccc1)c1ccccc1 (stereo not drawn)	25	3	8	13	-6	6
Cc1ccccc1Nc1c(-c2ccccn2)nc2ccccn12	-11	-11	-19	47	-2	25
Cc1ccc(N(C(=O)c2cnccn2)C(C(=O)NC2CCCCC2)c2ccc(O)cc2)cc1 (stereo not drawn)	17	-19	-7	4	9	-4
CN(CC(=O)Nc1cccc(F)c1)C(=O)COc1cccc2c1OC(C)(C)C2	9	-8	32*	9	31	-5
O=C(NCc1ccco1)c1ccc(C(=O)NCc2ccco2)cc1	.	-4	.	.	.	.
COC(=O)C(C)Oc1ccc(-c2nccc(-c3ccc(F)cc3)n2)cc1 (stereo not drawn)	19	-24	15	19	-3	21
Fc1ccc(N2CCN(Cc3cn[nH]c3-c3ccccc3)CC2)cc1	12	31	0	2	52*	9
COc1ccc(-c2oc(NC(=O)CCl)c(C#N)c2-c2ccc(OC)cc2)cc1	33	13	-11	42	?	34
COc1ccc(CC(=O)N/N=C/c2ccc(C)s2)cc1	-5	18	.	11	-5	-1
COc1ccc(N2CCN(C(=O)CSc3nnnn3C3CC3)CC2)cc1	-4	0	.	6	.	3
SMILES	tim10-1 inh	PfHsp90 yeast 2	NALP1 inh	tim23-1 inh	SKKanGAS inh	TIM10 inh
C/C(=N\NC(=O)c1ccc(-c2ccccc2)cc1)C1C(=O)c2ccccc2C1=O	7	40	-7	9	130*	5
COC(c1ccccc1)c1nnc(CCC(=O)N(C)CCc2ccccc2)o1 (stereo not drawn)	20	7	30*	11	0	-4
Cc1cccc(C(=O)NC(=S)NNC(=O)c2ccccc2Cl)c1	38	19	-3	17	86*	13
COC(=O)c1ccc(NC(=O)c2cc(-c3ccncc3)nc3ccccc23)cc1	27	-15	.	38	.	16
CC(=O)N1c2ccc(S(=O)(=O)N3CCC(C(=O)Nc4cc(C)ccn4)CC3)cc2CC1C (stereo not drawn)	-10	29	9	-4	52*	6
CCOc1ccc(NC(=O)c2cccc3c2C(=O)N(CCOC)C3)cc1	35	-5	-13	2	8	14
COc1ccc(C2=NOC(CNC(N)=S)C2)cc1 (stereo not drawn)	11	-1	-6	-3	51*	0
Cc1cccc(C(=O)NNC(=O)C2CC2)c1	3	17	31*	3	2	-8
CCOC(=O)c1cnn(-c2nc(-c3ccccc3)cs2)c1C(F)(F)F	31	-62	0	35	71*	31
CCC(C(=O)Nc1cnccn1)c1ccccc1 (stereo not drawn)	7	.	22*	12	-1	10
CCCOCc1ccc(O)c2ncccc12	6	-8	.	20	82*	7
COc1ccc(C(=O)N/N=C/c2sc3ccccc3c2O)cc1	.	100*	24	.	33	.
Fc1cnc(N2CCN(c3ccccc3)CC2)nc1N1CCN(c2ccccc2)CC1	11	-22	25	15	-4	-7
CCN(CC)S(=O)(=O)c1c(Br)cc(C)cc1Br	14	11	-7	28	11	-9
COc1cc(OCc2ccccc2)c2c(CCC(=O)O)cc(=O)oc2c1	.	23	.	.	.	.
O=C(Nc1ccc(-c2csc(Nc3ccccc3)n2)cc1)c1cccc(C(F)(F)F)c1	22	-20	.	28	65*	21
O=C(Cc1ccccc1)Nc1nc2ccccc2[nH]1	29	0	5	26	1	22
Cc1[nH]n(-c2ccccc2)c(=O)c1/C=N/NC(=O)c1ccc(O)cc1O	-7	-27	-6	-1	102*	-44
CC(C)CC(NC(=O)c1cccs1)c1nnc(SCc2ccc(Cl)c(Cl)c2)n1C (stereo not drawn)	36	-1	31	23	9	18
CC(OC(=O)c1cccnc1SCc1cc(=O)n2ccccc2n1)c1ccccn1 (stereo not drawn)	33	1	9	40	-3	24
CN(C)/C=C1\SC(=S)N(c2ccc(Br)cc2)C1=O	12	-6	.	14	54*	-7
Cc1ccc(NC(=S)N2CCN(Cc3ccccc3)CC2)c(C)c1	18	10	20	21	-4	19
CCN(CC)S(=O)(=O)c1ccc2[nH]cc(C(=O)NCCN3CCCCCC3)c(=O)c2c1	3	15	32*	19	-9	-19
CCC(=O)Nc1nc2ccccc2n1Cc1ccc(C)cc1	23	-13	4	15	94*	16
